Compounds with a hit are over-represented: about 21% of the library has one in this group of screens.
Pf growth 96h: Primary qHTS for delayed death inhibitors of the malarial parasite plastid, 96 hour incubation. P. falciparum luciferase reporter growth, 96 h. Potency, µM (doses to about 28.7 µM), without a hit: at the highest dose activity change, negative = inhibition, actives largely listed as inhibitors. actives 6.9% (n = 320,000). AID 504834, 2011; further: potency means the concentration at half of the fitted maximal effect; on the % scale 0 is the no-effect control and ±100 the full control effect
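Luminescence readout: decreased luciferase signal marks inhibited growth of reporter-expressing P. falciparum in infected red cells (2% hematocrit, 0.05% parasitemia final), exposed to compound two generations (96 h, 37 C, 5% CO2).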
Shiga toxin inh: A qHTS for Small Molecule Inhibitors of Shiga Toxin; Vero cells, Shiga toxin protein synthesis inhibition reporter; inhibition, % at 38.7 µM; actives 9.2% (n = 290,000); AID 2315, 2010; in the data active means inhibition mostly above about 28%, no sharp cut-off; inactive means mostly below about 43%; further: 0% is about no effect
HCV inhibitor: qHTS Assay for Inhibitors of Hepatitis C Virus (HCV); Huh7.5.1 HCVcc-Cre infection, luciferase reporter, 44 h; actives 3.4% (n = 340,000); Potency, µM (top dose mostly 41.8 µM), inactives show at the top dose activity change, negative = inhibition, actives largely listed as inhibitors; further: potency means the concentration at half of the fitted maximal effect; on the % scale 0 is the no-effect control and ±100 the full control effect
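HCVcc-Cre virus at an moi near 0.5 was added right after compound to cells cultured 4 h from seeding (1,000 cells/well). Luciferase activity was determined 44 h later, 15 min after substrate addition at RT.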
HCMV antiviral: qHTS Assay for inhibitors of the human cytomegalovirus (HCMV) | HFF cells, HCMV-luciferase reporter, 72 h; stronger effect = lower value | activity change, negative = inhibition, % at 57.5 µM | actives 4.5% (n = 410,000) | AID 1259415, 2018; in the data active means activity change below about -60%; inconclusive means no clear call, values can overlap the other calls; inactive means above about -39%; further: on the % scale 0 is the no-effect control and ±100 the full control effect
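Two compound doses tested in HFFs infected with HCMV-luciferase, MOI 1 PFU/cell, 72 h at 37C. Lysate luminescence read with OneGlo; data normalized against buffer-only and 10uM Salinomycin inhibitor controls.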
Pf growth 48h: Primary qHTS for delayed death inhibitors of the malarial parasite plastid, 48 hour incubation; actives 5.9% (n = 310,000); P. falciparum luciferase growth in erythrocytes, 48 h; Potency, µM (series often up to 28.7 µM), for the others: top-dose activity change, negative = inhibition, actives largely listed as inhibitors; further: potency means the concentration at half of the fitted maximal effect; on the % scale 0 is the no-effect control and ±100 the full control effect
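Parasite viability was followed by luminescence of a genomically integrated firefly luciferase. Cultures held 0.1% parasitemia at 2% hematocrit (final), incubated under 5% CO2 at 37 C.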
Cycloheximide cs: Cycloheximide Counterscreen for Small Molecule Inhibitors of Shiga Toxin | cell reporter, cycloheximide protein synthesis inhibition counterscreen | max response, % | actives 12% (n = 300,000) | AID 2314, 2010; in the data active means max response mostly above about 13%, no sharp cut-off; inactive means mostly below about 14%; further: read at 38.3 µM for the half of the compounds with a filed dose; 0% is about no effect
* hit, by the source's call; i = inactive; u = inconclusive; x = no result shown; [ ] = dose if it differs, or a comment. Unless noted, the call rests on the fitted dose curve; in most records, active means well fitted inhibition curve with a large enough effect; inconclusive means small, poorly fitted or top-dose-only effect, or another doubt; inactive means no such curve, though single readings can be large or run the other way.

SMILES | Pf growth 96h | Shiga toxin inh | HCV inhibitor | HCMV antiviral | Pf growth 48h | Cycloheximide cs
O=C(Nc1ccccc1-c1nc2ccccc2s1)c1ccco1 | 4% | 106* | 4µM* | 17 | 1% | 39*
COC(=O)CSc1nc2ccccn2c(=O)c1C=O | 246% | 46* | 5% | 94 | 298% | 18*
CCCOc1ccccc1NC(=O)/C=C/C(N)=O | 8% | -3 | u | -6 | x | 13*
Cc1nn(-c2ccccc2)c(C)c1/C=N/NC(=O)c1cc(-c2ccc(Cl)s2)[nH]n1 | -1% | 3 | u | -11 | u | -4
Cc1ccc(C)c(NC(=O)CCC(=O)N/N=C/c2ccc[nH]2)c1 | u | 13 | 3.5µM* | -91* | u | -2
Cc1ccc(-c2nnc(SCC(=O)NNC(=O)COc3cccc4ccccc34)n2C)cc1 | -1% | -10 | 2% | -3 | 4% | -2
COc1ccc(-c2csc(NC(=O)Cc3ccccc3F)n2)cc1OC | u | 29 | 10µM* | u | -12% | 11
N/C(=N\OC(=O)c1cccs1)c1ccc(Cl)cc1 | 72% | 135* | 3% | 75 | 142% | 55*
O=c1cc2oc3cc(O)c(O)cc3c(-c3ccccc3O)c-2cc1O | 3.7µM* | -5 | -27% | x | 4.1µM* | 8
COc1cc(/C=N/O)ccc1OCc1ccccc1Cl | -13% | 86* | 18% | 5 | i | 48*
NNC(=O)C1SCCN1S(=O)(=O)c1ccc(Cl)cc1 (stereo unspecified) | x | x | 7% | 29 | x | x
N#Cc1nc(-c2cccc3ccccc23)oc1N1CCCCC1 | 11% | 44 | 0% | 20 | 43% | 22*
CCOC(=O)C1(CCCc2ccccc2)CCN(C(=O)c2ccoc2)CC1 | 1% | 23 | -24% | -33 | u | 6
CCOc1ccc(C(=O)Nc2ccc3c(c2)OCCO3)cc1 | 429% | 49* | -5% | -11 | 123% | 34*
O=C(Nc1ccc(Cl)c(S(=O)(=O)N2CCOCC2)c1)c1cc(-c2ccccn2)nc2ccccc12 | u | -6 | u | -23 | 12µM* | 1
CCOc1nc(NCCC2=CCCCC2)nc(N2CCOCC2)n1 | 4% | 10 | 23% | -28 | 11% | -2
CSc1ccccc1C(=O)NC1CCCCCC1 | x | -6 | 2% | -1 | 3% | 1
COc1ccc(C2c3c(-c4ccccc4)n[nH]c3C(=O)N2c2ccc(C(=O)O)cc2)cc1 (stereo unspecified) | u | 0 | 15% | -12 | u | 1
CC(C)CC1C(=O)N(Cc2cn(CCC3OCCO3)nn2)CCS(=O)(=O)N1Cc1ccc(-c2ccc(F)nc2)cc1 (stereo unspecified) | x | x | x | 8 | x | x
O=C(N/N=C/c1c[nH]c2ccccc12)c1cc(-c2ccc(-c3ccccc3)cc2)n[nH]1 | 192% | 54* | -26% | -74* | u | 35*
COc1ccc(/C=C/C(=O)C2CC2)cc1Cn1nc(C)c([N+](=O)[O-])c1C | 18% | -5 | u | u | 0% | -2
Cc1cc(C)n(-c2nc3ccccc3nc2N2CCN(C(=O)c3ccc(F)cc3)CC2)n1 | x | -10 | -1% | -80* | u | -5
CCC(C)N1CCC2(CC1)N=c1c(c3c4c5c(C)c(O)c3c(O)c1=NC(=O)C(C)=CC=C[C@H](C)[C@H](O)[C@@H](C)[C@@H](O)[C@@H](C)[C@H](OC(C)=O)[C@H](C)[C@@H](OC)C=CO[C@@](C)(O5)C4=O)N2 (stereo partly specified) | u | x | 10% | 32 | 9.3µM* | x
O=C(Cc1cccs1)N/N=C/C=C\c1ccco1 | 180% | -3 | u | 15 | 41% | 12
Cc1ccc(SCC(=O)NCCC2=CCCCC2)cc1 | u | 38* | 7% | -25 | 48% | 38*
SMILES | Pf growth 96h | Shiga toxin inh | HCV inhibitor | HCMV antiviral | Pf growth 48h | Cycloheximide cs
COc1ccc(C(c2nnnn2C2CCCCC2)N2CCN(c3ccccc3)CC2)cc1 (stereo unspecified) | 157% | -18 | -5% | x | 10µM* | -8
CN(Cc1ccc(Cl)c(Cl)c1)C(=O)c1cccc(S(=O)(=O)N2CCN(Cc3ccccc3)CC2)c1 | u | x | 10µM* | 0 | u | x
CN1CCN(c2ccc([N+](=O)[O-])cc2C(=O)c2ccc(Br)cc2)CC1 | 120% | 52 | -24% | u | u | -6
COc1ccc(CN2CCCN(CC(=O)Nc3ccc4c(c3)OCCO4)S2(=O)=O)cc1 | x | x | x | 3 | x | x
COc1ccc(NC(=O)c2oc3ccccc3c2NC(=O)c2ccco2)c(OC)c1 | u | 16 | -10% | -13 | u | 11*
Cc1ccccc1N1CCN(C(=S)c2ccc(-c3ccc([N+](=O)[O-])cc3)o2)CC1 | 0% | 20 | -6% | u | 0% | -2
CC(=O)c1ccc(NS(=O)(=O)c2ccc(Br)s2)cc1 | x | x | x | 0 | x | x
Cc1noc(/C=C/c2ccco2)c1S(=O)(=O)N1CCC(C(=O)Nc2ccc(F)c(Cl)c2)CC1 | x | x | x | -84* | x | x
COc1ccc(C2=NOC(Cn3nc(C(=O)NCc4ccc(OC(F)(F)F)cc4)cc3-c3ccccc3)C2)cc1 (stereo unspecified) | -20% | x | 17% | 11 | 10µM* | x
CCNC(=O)C1CCCN(C(=O)c2ccc(N(C)C)cc2)CC1 (stereo unspecified) | x | x | x | -33 | x | x
CCn1c(=O)c(C(=O)Nc2ccccc2)c(O)c2ccccc21 | u | 15 | 11% | 24 | 0% | 8
COc1ccc(Cn2c(=O)c3oc4ccccc4c3n(CC(=O)Nc3c(C)cccc3C)c2=O)cc1 | x | x | x | -10 | x | x
CN(C(=O)Nc1cccc(C(F)(F)F)c1)C1CCCCC1 | 45% | 17 | 1% | -63* | 20% | -3
COc1ccc(C(CCNCc2ccccc2)c2ccc(F)cc2)cc1 (stereo unspecified) | 0% | -14 | 6.3µM* | -29 | 0% | -4
CCN(CC)CCCNC(=O)Cn1nc([N+](=O)[O-])c(Cl)c1C | 0% | -15 | 13% | -10 | u | 1
O=C1C2C(c3ccccc3)CC=CC2C(c2ccc3ccccc3c2)N1Cc1ccccc1 (stereo unspecified) | x | 6 | x | x | x | 12
CCOCCCNC(=O)C1CCCN(S(=O)(=O)c2cccc3nsnc23)C1 (stereo unspecified) | 8.3µM* | 17 | 9% | 0 | -9% | -6
CCCCCCN1C[C@H](n2cc(COC(=O)c3ccccc3)nn2)[C@@H](O)C[C@@H]1c1ccccc1 | x | x | x | -15 | x | x
CS(=O)(=O)c1ccc(C(=O)CN2C(=O)NC3(CCCc4ccccc43)C2=O)cc1 (stereo unspecified) | u | x | 1% | -8 | -11% | x
CC(=O)c1sc(-c2ccccc2Cl)nc1C | 59% | -1 | -1% | -1 | -14% | -1
C[C@@H]1CN([C@H](C)CO)C(=O)CCCn2cc(nn2)CO[C@H]1CN(C)S(=O)(=O)c1ccccc1 | x | x | x | 26 | x | x
Cc1ccc(C)c(NC(=O)Cn2c(=O)n(CCC(C)C)c(=O)c3cccnc32)c1 | x | x | x | 15 | x | x
Cn1nc(C(=O)NCc2ccc(Cl)cc2)c2c1-c1ccccc1S(=O)(=O)C2 | -24% | -19 | -3% | -82* | u | 5
CCN(CC)CCNC(=O)c1c(C)oc2ncn(C)c(=O)c12 | x | x | x | 19 | x | x
CCOc1ccccc1C(=O)NC1CC2CCCC(C1)N2C1CC1 (stereo unspecified) | -18% | -12 | -16% | 18 | u | -4
CC(c1ccccc1C(O)(c1ccccc1)c1ccccc1)N(C)C (stereo unspecified) | u | -9 | 6% | -69* | u | -3

Bioassay records: PubChem, National Center for Advancing Translational Sciences (NCATS)
